Among the data in PubChem BioAssay AID504884 (Broad Institute, 2011) are activity values, retold here.

Screen size: about 360,000 compounds; about 230 (0.064%) were called active. This excerpt belongs to a sample that is enriched for actives. Values without a mark were called inactive. Rule as the data show it: active = activity above about 50% (passing the limit was not always enough); inconclusive = no clear call, values can overlap the other calls.

This test has as its system DNA topoisomerase I (Yersinia pestis CO92). Description: Yersinia pestis topoisomerase I inhibitors, primary screen, biochemical, cleavage product accumulation, plate reader, single point (AID 504884). As to conditions: Y. pestis Topo-I cleavage product accumulation, at 10 µM, stronger effect = higher value.
With `COc1ccc(OC)c(CN2CCN(C(=O)CNC(=O)c3cc(C)cc(C)c3)CC2)c1`, the activity is 9.4%. Under `COc1c(C)c2c(c(O)c1C/C=C(\C)CCC(=O)O)C(=O)OC2` stands 5.68%.

Take `CCOc1ccccc1OCC(=O)Nc1ccccc1C(=O)NC1CC1`: the activity is -3.16%. Under `CCN(CC)S(=O)(=O)c1ccc(OC(C)C)c(N)c1` stands 9.36%; under `O=C(Nc1ccc(S(=O)(=O)N2CCCCC2)cc1)C1CC(=O)N(c2ccc(F)cc2)C1` (centres undefined), 12.1%; under `Cc1c(CCO)c(=O)[nH]n1C(=O)c1c(F)cccc1F`, 11.7%. Under `COc1ccc(/C(=N\O)c2nccc3cc(OC)c(OC)cc23)cc1OC` stands 6.19%; under `CC1CN(/C=C/C(=O)C(F)(F)F)CC(C)O1` (centres undefined), 5.75%; under `CC1CCCCC1NC(=O)c1cn(C)c2ccc(S(=O)(=O)N3CCOCC3)cc2c1=O` (centres undefined), -3.45%.

As for `CC1Cc2cc(/C(O)=C3\C(=O)C(=O)N(Cc4cccnc4)C3c3ccccc3F)ccc2O1` (centres undefined), the activity is 2.42%. With `CS(=O)(=O)c1sc(C(=O)NC(=S)Nc2ccc(OC(F)(F)F)cc2)c2c1C=CCC2`, the activity was 6.39%. Consider `CC1CCN(S(=O)(=O)c2ccc(NC(=O)C3CC(=O)N(c4ccccc4)C3)cc2)CC1` (centres undefined), for which the activity is 71.3% (active).

Regarding `COC(=O)[C@@H]1C[C@@]2(O)[C@H](O)[C@H](O)[C@H](O)C[C@H]2N1Cc1ccc(C(C)(C)C)cc1`, the activity is 1.65%. Under `Cc1nc(-c2ccc(F)cc2)c(CC(=O)N(C)CC(=O)Nc2c(C)cccc2C)s1` stands 0.373%.

In the case of `N/C(=N\OC(=O)CCn1cccc(C(F)(F)F)c1=O)c1ccc(OC(F)(F)F)cc1`, the activity was 0.341%. For `CCCC(C)C(=O)NCc1ccncc1` (centres undefined), the activity is 3.84%. Under `Cc1ccc(OCC(=O)Nc2ccccc2C(=O)NC2CC2)cc1` stands -5.78%. Turning to `Cc1cccc(OP(=O)(Oc2cccc(C)c2)OC(c2ccccc2)C(F)(F)F)c1` (centres undefined), the activity is 60.4% (active). Under `O=C(C[n+]1cc(-c2ccc(Cl)c(Cl)c2)n2c1CCC2)c1cccs1` stands 5.58%. In the case of `CCc1ccccc1NC(=O)/C(=C/c1ccccc1)c1ccccc1`, the activity is 58.2% (active). Then `CC1(Oc2ccccc2-c2ccno2)CCN(Cc2ccc(-c3ccccc3)o2)C1` (centres undefined), with 24%; and `CCCn1c(SCC(=O)c2ccc3c(c2)OCCO3)nnc1C(C)C`, with 9.18%; and `CCOC(=O)c1cn(Cc2cccc(C)c2)nn1`, with -1.57%.

Turning to `COc1ccc(CCNC(=O)C(=O)NCC2CCNCC2)cc1OC`, the activity is 0.788%. In the case of `O=C(CSc1ncnc2c1oc1ccccc12)NC1CCCC1`, the activity was 2.5%.

As to `CCOc1ccc(NC(=O)CCC(=O)NNC(=O)NC2CCCCC2)cc1`, the activity is -4.6%. Under `COc1cc([N+](=O)[O-])ccc1NC(=O)COC(=O)CCOc1ccc(C)cc1` stands -0.7%.

As for `C[C@H]1CCC(=O)N([C@H](CSc2ccccc2)Cc2ccccc2)CC1`, the activity was 59.9% (active). `O=C(NC1CCC(O)CC1)c1ccccc1OCc1ccc(F)cc1` (centres undefined): the activity was 1.15%. Under `O=c1c2ccccc2ncn1CCCCOc1ccccc1F` stands 5.21%. Under `COc1cc(C(=O)OCCCN2CCOCC2)cc(OC)c1OC` stands -0.169%; under `CCOC(=O)Cn1c(=O)n(Cc2ccc(OC)cc2)c(=O)c2cccnc21`, 9.56%. Then `COc1ccc(N(Cc2cc3ccc(C)cc3[nH]c2=O)S(=O)(=O)c2ccccc2)cc1`, with 29.4%; and `CN(C(=O)COC(=O)CCCc1c[nH]c2ccccc12)c1c(N)n(Cc2ccccc2)c(=O)[nH]c1=O`, with 15%. `CCOc1ccc(S(=O)(=O)N2CCCCC2)cc1NC(=O)CN1CCCC1c1cccs1` (centres undefined): the activity is 9.92%.

Turning to `CCOc1nnc(C)c2c(C)n(-c3cccc(Cl)c3)nc12`, the activity is 0.181%.

On to `CC(OC(=O)c1ccccc1OCc1ccc(Cl)cc1)C(N)=O` (centres undefined), for which the activity is 4.36%.

Consider `Nc1nc(SCC(=O)NN(c2ccccc2)c2ccccc2)n[nH]1`, for which the activity is -4.71%.

For the compound `O=C1NNC(c2ccccc2)=N/C1=C\c1ccc(Cl)cc1`, the activity is -4.41%. Under `CCc1ccc(C(=O)OCC(=O)NCC(F)(F)F)cc1` stands 7.38%; under `CC(=O)Nc1ccc(SC[C@H](Cc2ccccc2)N2CC[C@@H](C)CCC2=O)cc1`, 25.8%; under `Cc1cc(OCC(=O)NCC(O)c2ccccc2)c2c(C)c(C)c(=O)oc2c1` (centres undefined), -1%. Under `CN(C(=O)CSc1nnc(C2CC2)n1C)C1CCCc2ccccc21` (centres undefined) stands 9.61%.

Take `O=C(/C=C/c1cnc2ccccc2n1)NC1CCCCCC1`: the activity is 7.03%. Take `CC(=O)c1nn(-c2ccc(C)cc2)cc1C(=O)c1cccc(Br)c1`: the activity was 8.28%. Under `CC1(C)c2[nH]c3ccccc3c2C[C@H]2C(=O)N(N)CC(=O)N21` stands -8.39%; under `Cc1cccc(OP(=O)(Nc2c(C)n(C)n(-c3ccccc3)c2=O)Oc2cccc(C)c2)c1`, 25.5%; under `CC=CCn1c(SCCCc2ccccc2)nc2c1c(=O)[nH]c(=O)n2C`, 14.6%. As for `Cc1ccc2c(C)c(C(=O)N3CCC(N4CCC(C(=O)NC5CC5)CC4)CC3)oc2c1`, the activity was -3.85%. Then `COCCN(C(=O)CC1CCCCC1)c1c(N)n(CC(C)C)c(=O)[nH]c1=O`, with -3.38%.

As to `O=S(=O)(O)c1cc2onnc2c2ccccc12`, the activity is -2.58%. Under `Cc1cccc(OC(=O)c2sc3ncn(C)c(=O)c3c2C)c1` stands -1.35%; under `CCCCNC1(C#N)CCN(Cc2ccccc2)CC1`, -6.77%.

For `CC1(c2ccc3ccccc3c2)NC(=O)NC1=O` (centres undefined), the activity is 0.131%. Under `CCC1(C)NC(=O)N(CC(=O)N2CCN(c3cccc(Cl)c3)CC2)C1=O` (centres undefined) stands 2.38%.

Take `Cc1ccc(S(=O)(=O)NCC(=O)N2CCOCCOCCOCCOCC2)cc1`: the activity is 5.8%. Then `CC(C)CN(C(=O)Cn1c(=O)cnc2ccccc21)C1CCS(=O)(=O)C1` (centres undefined), with 1.02%. Under `CN(CC(=O)N1CCN(c2ccccc2)CC1)S(=O)(=O)c1cccs1` stands 3.69%; under `COc1ccc(N=C2C=CC(=O)O2)cc1`, 1.67%. Then `Cc1cc(Cl)c(S(=O)(=O)NCc2cccnc2)cc1OCC(N)=O`, with -1.35%; and `CC(C)Oc1ccc(CN2CCC2(C)C(=O)NCc2ccc(C(F)(F)F)cc2)cc1` (centres undefined), with 15.8%; and `O=S(=O)(c1cccc2nonc12)N1CCN(c2cccc(Cl)c2)CC1`, with 8.66%.

Turning to `CC(C)C(NC(=O)OCc1ccccc1)C(=O)OCC(=O)N1C(C)CCCC1C` (centres undefined), the activity was 15.6%. Then `CC1CC(C)CN(c2ccc(S(=O)(=O)N3CCOCC3)cc2)C1` (centres undefined), with 31.2%; and `c1cc2c(cc1C1OCC3C(c4ccc5c(c4)OCO5)OCC13)OCO2` (centres undefined), with 21.1%. As for `COc1ccc(C(CCN(Cc2ccc(OC)c(OC)c2)C(=O)CCl)c2ccccc2)cc1` (centres undefined), the activity was 12.3%.

Consider `N#Cc1cccc(NC(=O)CCC2CCCC2)c1`, for which the activity is 0.569%. Then `CC(=O)Nc1ccc(Nc2ncnc3c2nnn3Cc2ccccc2Cl)cc1`, with 2.24%; and `Cc1ccc(C)c(N(CC(=O)NCc2ccco2)C(=O)CCC(=O)Nc2ccccn2)c1`, with 18.9%. Then `COc1ccc(CN2CCC(n3nccc3NC(=O)CCCc3ccccc3)CC2)cc1C`, with 18.3%; and `COC(=O)[C@H]1C[C@H](OC(=O)NCc2ccccc2)[C@@]2(O)CN(S(=O)(=O)c3ccc(C)cc3)CC2[C@H]1C(=O)OC` (some centres undefined), with 7.34%; and `COCC(C)n1c(C)cc(C(=O)COc2ccc(C)nc2[N+](=O)[O-])c1C` (centres undefined), with 8.7%. Then `Cc1ccc(Cl)cc1NC(=O)C1CCN(S(C)(=O)=O)CC1`, with 6.58%; and `CN(C)C(=O)N=NC(=O)N(C)C`, with -8.5%.

Regarding `COc1cccc2c1OCC(C(=O)NCc1ccc(Cl)cc1Cl)=C2`, the activity was 5.83%. Under `CC1CCc2sc(C(=O)NCC(c3ccco3)N3CCCCC3)cc2C1` (centres undefined) stands -2.82%; under `CCN(C(=O)COc1ccc(C(=O)c2ccccc2)cc1)c1ccccc1`, 51.2% (active). As for `Cc1cnc(C(=O)OCc2c(C)cc(C(C)(C)C)cc2C)cn1`, the activity is 33.4%. As to `CN(C)/C=C(/C(=O)c1ccccc1Cl)S(C)(=O)=O`, the activity is 3.93%. Under `CSc1ccc(S(=O)(=O)N2CCC(C(=O)NCCc3ccccc3)CC2)cc1` stands 3.52%. Turning to `O=C(CSc1nc2cc3c(cc2c(=O)n1CCC1=CCCCC1)OCO3)NCc1ccco1`, the activity is -0.243%. Under `CCN(CC)P(=O)(Oc1cccc(C)c1)N(CC)CC` stands 2.59%; under `CN(C)c1ccc(CNC2C3CC4CC(C3)CC2C4)cc1` (centres undefined), -0.886%; under `CCOC(=O)/C=C/C(=O)OCC(=O)NC(c1ccccc1)c1ccccc1`, 7.5%. Under `CC(C(=O)NC1CCCCC1)N1C(=O)c2cccc3cccc1c23` (centres undefined) stands 10.7%; under `COc1ccc(-n2c(Cc3cccn3C)nnc2SCC(=O)Nc2cc(C)cc(C)c2)cc1`, 18.8%; under `CCN(C(=O)c1ccc(Br)cc1)c1ccccc1`, 4.1%. Under `Cc1ccc(CCNC(=O)C2CCN(S(=O)(=O)N3CCCC3)CC2)cc1` stands 0.896%; under `O=C(CN1C(=O)COc2ccc(Cl)cc21)N1CCOCC1`, 2.5%; under `COc1cccc(N(CC(=O)NCCSc2ccccn2)S(C)(=O)=O)c1`, -7.24%. Take `Cc1cccc(N2CCN(C(=O)COCc3cc(-c4ccc5c(c4)OCO5)on3)CC2)c1C`: the activity is 38.3%.

On to `O=C(O)c1cc(S(=O)(=O)NC2CCCc3ccccc32)ccc1O` (centres undefined), for which the activity is -3.28%. Under `Cc1ccccc1N1CC(C(=O)Nc2ccc(S(=O)(=O)N3CCCC3)cc2)CC1=O` (centres undefined) stands 10.6%; under `CCN1CCN(c2cc3nc(C)n(Cc4ccccc4)c(=O)c3cc2NC(=O)c2ccccc2F)CC1`, 23.4%.
